Results from PubChem BioAssay (NCATS).
Inconclusive results are not listed. Calls of active or inactive are those of the source. Unless noted, the call rests on the fitted dose curve; in most records, active means well fitted curve in either direction with a large enough effect (not every such curve was filed as active); inconclusive means small, poorly fitted or top-dose-only effect, or another doubt; inactive means flat fitted curve, though single readings scatter.

Experiments:
[1] = molecular target: Lysosomal acid glucosylceramidase (Homo sapiens) (UniProt P04062); experiment: Glucocerebrosidase-p2 (AID 348; in the data active means potency below about 10 µM; further: potency means the concentration at half of the fitted maximal effect); conditions: purified GBA, blue fluorogenic substrate, 40 min
Chain of Lysosomal acid glucosylceramidase (Homo sapiens) (P04062 whole entry, looked up): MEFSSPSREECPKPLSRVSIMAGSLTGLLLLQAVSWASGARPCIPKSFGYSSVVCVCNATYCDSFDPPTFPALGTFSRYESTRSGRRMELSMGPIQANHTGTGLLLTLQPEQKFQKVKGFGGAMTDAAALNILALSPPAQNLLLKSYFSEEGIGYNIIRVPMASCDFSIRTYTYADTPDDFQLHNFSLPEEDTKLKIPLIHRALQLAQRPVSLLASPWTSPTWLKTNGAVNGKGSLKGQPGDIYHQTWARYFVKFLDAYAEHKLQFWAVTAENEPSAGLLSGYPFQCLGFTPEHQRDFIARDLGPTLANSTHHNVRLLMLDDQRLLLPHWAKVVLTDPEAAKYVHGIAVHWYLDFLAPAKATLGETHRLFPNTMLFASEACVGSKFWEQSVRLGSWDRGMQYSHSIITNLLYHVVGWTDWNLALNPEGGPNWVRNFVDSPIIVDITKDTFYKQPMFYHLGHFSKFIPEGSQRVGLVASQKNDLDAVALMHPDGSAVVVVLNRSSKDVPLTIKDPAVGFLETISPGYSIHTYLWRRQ
Procedure, shortened: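 Normal human glucocerebrosidase (0.2 nM) with blue fluorogenic substrate (80 uM final) in citrate/phosphate pH 5.9 with 10mM sodium taurocholate, 0.01% tween-20; 40 min RT, NaOH/glycine stop; fluorescence Ex 365/Em 440; AC50 from a titration from 0.6 nM upwards.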

[2] = AP1 Signaling Pathway (AID 357); conditions: ME-180 AP-1-bla reporter, EGF-induced, beta-lactamase ratio, 5 h; at 7.69 µM (top of the series) unless noted;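 further: ME-180 reporter cells stimulated with EGF at its EC50 level; on the % scale 0 is the no-effect control and ±100 the full control effect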
Procedure, shortened: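 Beta-lactamase reporter under AP-1 response element, ME-180 background. Stimulus: EC50 EGF. Compound exposure 5 h, 37 °C. Detection: CCF4, 2.5 h RT, 460/530 nm. Values: AC50 from titration.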

[3] = NFAT Signaling Pathway (AID 444); conditions: Jurkat NFAT-bla M1, carbachol, beta-lactamase ratio, 5 h; at 7.69 µM (top of the series) unless noted;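 further: carbachol stimulus at about its EC50 of 1 µM final; on the % scale 0 is the no-effect control and ±100 the full control effect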
Procedure, shortened: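 Read-out: CCF4 FRET ratio (460 nm/530 nm) after 1 h RT dye loading, used for %activity and AC50 from titration series. Cells: Jurkat NFAT-β-lactamase/M1 line, treated with compound plus 1 uM carbachol for 5 h, 37 °C.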

[4] = Stat Signaling Pathway (AID 446); conditions: ME-180 SIE beta-lactamase reporter, IL-6 stimulated, 5 h; at 7.69 µM (top of the series) unless noted;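 further: ME-180 cervical cancer cells given 40 pM IL-6 alongside compound; SIE-controlled beta-lactamase reporter measured as 460/530 nm FRET emission ratio; on the % scale 0 is the no-effect control and ±100 the full control effect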
Procedure, shortened: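 FRET read-out (405 nm excitation, 460/530 nm emission) of a beta-lactamase reporter under a STAT-inducible element in ME-180 cervical carcinoma cells. Cells with compound receive 40 pM IL-6 for 5 h. Values are normalised to AC90 stimulation and AC90 JAK-inhibitor controls.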

[5] = molecular target: Glucocorticoid receptor (Homo sapiens) (UniProt P04150); experiment: GR-EFC Redistribution (AID 451; calls by dose curve; further: potency means the concentration at half of the fitted maximal effect); conditions: CHO-K1 GR-EFC translocation, beta-gal luminescence, 2 h
Chain of Glucocorticoid receptor (Homo sapiens) (P04150 whole entry, looked up, the tested form may be a part): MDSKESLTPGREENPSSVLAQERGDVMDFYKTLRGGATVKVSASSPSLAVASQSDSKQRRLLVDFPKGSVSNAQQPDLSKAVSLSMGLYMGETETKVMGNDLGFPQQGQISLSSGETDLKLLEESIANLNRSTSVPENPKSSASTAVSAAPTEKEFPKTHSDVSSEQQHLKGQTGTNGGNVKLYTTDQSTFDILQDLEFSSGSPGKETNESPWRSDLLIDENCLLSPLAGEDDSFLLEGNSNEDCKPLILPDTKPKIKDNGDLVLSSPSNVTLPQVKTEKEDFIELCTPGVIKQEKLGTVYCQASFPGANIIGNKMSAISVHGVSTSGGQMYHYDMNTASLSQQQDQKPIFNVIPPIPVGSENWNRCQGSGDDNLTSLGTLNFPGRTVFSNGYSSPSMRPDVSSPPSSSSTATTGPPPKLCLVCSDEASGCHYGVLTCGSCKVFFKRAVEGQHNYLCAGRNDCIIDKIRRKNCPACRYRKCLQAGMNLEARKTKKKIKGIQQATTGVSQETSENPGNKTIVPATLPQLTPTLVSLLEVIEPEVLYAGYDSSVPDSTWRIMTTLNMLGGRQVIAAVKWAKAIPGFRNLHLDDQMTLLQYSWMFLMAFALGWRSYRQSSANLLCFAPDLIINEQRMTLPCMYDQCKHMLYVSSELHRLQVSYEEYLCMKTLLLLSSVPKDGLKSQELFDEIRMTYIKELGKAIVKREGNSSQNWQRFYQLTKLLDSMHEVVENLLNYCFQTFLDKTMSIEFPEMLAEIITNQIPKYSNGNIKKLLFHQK
Procedure, shortened: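 Translocation of GR-ED fusion to nuclear EA restores b-gal, read by luminescence after 1 h room-temperature detection. Engineered CHO-K1 biosensor cells, 1,000/well, exposed 2 h at 37 C to titrations up to 46 uM final.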

[6] = molecular target: Mitogen-activated protein kinase 10 (Mus musculus) (UniProt Q61831); experiment: JNK3 AlphaScreen Assay (AID 530); conditions: JNK3 lysate, c-Jun phosphorylation; series mostly up to 57.1 µM;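 further: kinase came from lysate of stimulated human HepG2 cells; signal reports phosphorylation of biotinylated GST-cJun 1-79 at Ser73 with 10 µM ATP; on the % scale 0 is the no-effect control and ±100 the full control effect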
Procedure, shortened: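 Kinase buffer: 20 mM Tris-HCl pH 7.6, 10 mM MgCl2, 1 mM DTT, 0.1 mM Na3VO4, 0.01% Tween-20; ATP 10 uM. Substrate biotin-GST-cJun(1-79), enzyme from activated HepG2 lysates. Detection by Ser73 phospho-antibody AlphaScreen.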

[7] = molecular target: 3',5'-cyclic-AMP phosphodiesterase 4B (Homo sapiens) (UniProt Q07343); experiment: qHTS Assay for Inhibitors of PDE-IV (AID 607; active means well fitted activation curve with a large enough effect in the main read-out, with a control signal flat, not every such curve was filed as active; further: % of control where 0% means no effect); conditions: HEK293 ACTOne CNG channel cells, membrane potential fluorescence; series mostly up to 22.9 µM
Chain of 3',5'-cyclic-AMP phosphodiesterase 4B (Homo sapiens) (Q07343 whole entry, looked up): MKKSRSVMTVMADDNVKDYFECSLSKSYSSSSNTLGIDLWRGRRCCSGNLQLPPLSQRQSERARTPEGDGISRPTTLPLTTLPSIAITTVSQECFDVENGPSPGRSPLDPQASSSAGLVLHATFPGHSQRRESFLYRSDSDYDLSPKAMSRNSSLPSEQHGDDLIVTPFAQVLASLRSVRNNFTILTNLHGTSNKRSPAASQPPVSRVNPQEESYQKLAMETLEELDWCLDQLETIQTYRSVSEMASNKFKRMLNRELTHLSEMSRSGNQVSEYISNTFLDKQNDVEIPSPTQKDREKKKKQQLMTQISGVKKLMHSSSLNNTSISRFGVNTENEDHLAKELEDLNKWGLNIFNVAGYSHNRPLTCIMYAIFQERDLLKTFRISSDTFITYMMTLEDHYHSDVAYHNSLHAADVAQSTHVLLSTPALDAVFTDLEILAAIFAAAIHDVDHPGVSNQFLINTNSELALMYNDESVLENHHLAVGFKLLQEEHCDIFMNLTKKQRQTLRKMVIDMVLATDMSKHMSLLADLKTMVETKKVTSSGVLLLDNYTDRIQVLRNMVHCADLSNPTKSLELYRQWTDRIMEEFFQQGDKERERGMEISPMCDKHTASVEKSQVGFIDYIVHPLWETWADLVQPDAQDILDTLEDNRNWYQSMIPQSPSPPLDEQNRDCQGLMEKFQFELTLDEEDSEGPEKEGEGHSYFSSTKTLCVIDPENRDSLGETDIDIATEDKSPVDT
Procedure, shortened: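 Cell-based read-out of cAMP via a modified cyclic nucleotide-gated channel and membrane potential dye (535/590 nm) in HEK293 cells expressing PDE4 endogenously. Compounds tested up to 22.9 uM final; 100 uM RO 20-1724 reference.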

[8] = molecular target: Cytochrome P450 3A4 (Homo sapiens) (UniProt P08684); experiment: qHTS Assay for Activators of Cytochrome P450 3A4 (AID 885; active means well fitted curve in the direction sought with a large enough effect; an effect the other way counts as inactive or inconclusive; further: nearly all actives have a fitted effect of over 65% in size; further: potency means the concentration at half of the fitted maximal effect); conditions: recombinant CYP3A4, Luciferin-PPXE luminescence, 60 min; series mostly up to 57.1 µM
Chain of Cytochrome P450 3A4 (Homo sapiens) (P08684 whole entry, looked up): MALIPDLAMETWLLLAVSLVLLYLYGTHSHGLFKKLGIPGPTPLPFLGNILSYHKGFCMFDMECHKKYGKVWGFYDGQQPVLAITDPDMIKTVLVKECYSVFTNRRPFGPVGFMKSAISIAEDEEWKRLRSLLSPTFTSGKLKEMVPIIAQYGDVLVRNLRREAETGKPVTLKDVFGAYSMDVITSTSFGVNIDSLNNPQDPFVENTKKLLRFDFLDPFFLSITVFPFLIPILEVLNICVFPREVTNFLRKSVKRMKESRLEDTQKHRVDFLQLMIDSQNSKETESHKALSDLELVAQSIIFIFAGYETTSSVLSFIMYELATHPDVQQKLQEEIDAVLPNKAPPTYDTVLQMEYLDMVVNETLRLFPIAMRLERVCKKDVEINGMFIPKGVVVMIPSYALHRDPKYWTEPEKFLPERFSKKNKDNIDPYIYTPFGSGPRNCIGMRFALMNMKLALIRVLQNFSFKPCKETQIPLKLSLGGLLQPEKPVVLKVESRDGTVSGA
Procedure, shortened: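 Luminescent readout of luciferin formed from 25 uM Luciferin-PPXE (KM level) by 20 nM CYP3A4 in 200 mM KPO4, with 60 min NADPH-driven reaction at room temperature after 10 min compound exposure. Ketoconazole (57 uM) defined 100% inhibition.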

[9] = qHTS Assay for Lipid Storage Modulators (AID 1519; calls by dose curve); conditions: Drosophila S3 cells, BODIPY lipid droplet/cell ratio, laser cytometry, cells loaded with oleic acid; for activity change, negative = inhibition: at 57.5 µM (top of the series)
Procedure, shortened: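 Cells seeded at 5,000 per well were treated with compounds over a concentration series and loaded with oleic acid (400 uM, as added). Lipid droplet fluorescence (488 nm excitation, 500-530 nm channel) was read by laser-scanning cytometry and normalized to 20 uM Triacsin C.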

[10] = Primary qHTS for small molecule stabilizers of the endoplasmic reticulum resident proteome: Secreted ER Calcium Modulated Protein (SERCaMP) assay (AID 1508630; active means well fitted curve in the direction sought with a large enough effect; an effect the other way counts as inactive or inconclusive; further: on the % scale 0 is the no-effect control and ±100 the full control effect); conditions: SH-SY5Y GLuc-SERCaMP (Gaussia luciferase released on ER calcium loss) secretion, thapsigargin, luminescence; series mostly up to 38.4 µM
Procedure, shortened: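 The SH-SY5Y reporter protocol was run at 3 concentrations up to 38.3 uM (primary) or 11 concentrations (follow-up): 16 h compound, 100 nM thapsigargin for 4 h, then extracellular luciferase luminescence.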

[11] = molecular target: Cytochrome P450 3A4 (Homo sapiens) (UniProt P08684); experiment: qHTS Assay for Inhibitors and Substrates of Cytochrome P450 3A4 (AID 884; active means well fitted curve in the direction sought with a large enough effect; an effect the other way counts as inactive or inconclusive; further: nearly all actives have a fitted effect of over 50% in size; further: potency means the concentration at half of the fitted maximal effect); conditions: recombinant CYP3A4, Luciferin-PPXE luminescence; series mostly up to 57.1 µM
Procedure, shortened: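 Luminescent readout of luciferin produced by CYP3A4 (20 nM) dealkylation of Luciferin-PPXE, 25 uM (its KM). NADPH-driven reaction ran 60 min at RT after 10 min compound preincubation; data scaled to 57 uM ketoconazole as 100% inhibition.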

[12] = qHTS Assay for Identification of Small Molecule Agonists for Hypoxia Response Element Signaling Pathway (AID 914; active means well fitted activation curve with a large enough effect in the signal ratio, with a control signal flat, not every such curve was filed as active; the % refers to the signal ratio; further: % of control where 0% means no effect); conditions: ME-180 (cervical carcinoma) HRE-bla reporter, beta-lactamase ratio, CoCl2, 17 h; activation: stronger effect = higher value
Procedure, shortened: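 In Opti-MEM containing 0.5% dialyzed FBS and 10 mM HEPES, ME-180 HRE-bla cells received a compound titration and EC50 CoCl2. They were incubated 17 hours, then CCF4-loaded 2.5 hours at room temperature before ratio reading.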

[13] = molecular target: Cytochrome P450 2D6 (Homo sapiens) (UniProt P10635); experiment: qHTS Assay for Inhibitors and Substrates of Cytochrome P450 2D6 (AID 891; active means well fitted curve in the direction sought with a large enough effect; an effect the other way counts as inactive or inconclusive; further: potency means the concentration at half of the fitted maximal effect; nearly all actives have a fitted effect of over 60% in size); conditions: recombinant CYP2D6, luciferin-ME EGE luminescence; series mostly up to 57.1 µM
Chain of Cytochrome P450 2D6 (Homo sapiens) (P10635 whole entry, looked up): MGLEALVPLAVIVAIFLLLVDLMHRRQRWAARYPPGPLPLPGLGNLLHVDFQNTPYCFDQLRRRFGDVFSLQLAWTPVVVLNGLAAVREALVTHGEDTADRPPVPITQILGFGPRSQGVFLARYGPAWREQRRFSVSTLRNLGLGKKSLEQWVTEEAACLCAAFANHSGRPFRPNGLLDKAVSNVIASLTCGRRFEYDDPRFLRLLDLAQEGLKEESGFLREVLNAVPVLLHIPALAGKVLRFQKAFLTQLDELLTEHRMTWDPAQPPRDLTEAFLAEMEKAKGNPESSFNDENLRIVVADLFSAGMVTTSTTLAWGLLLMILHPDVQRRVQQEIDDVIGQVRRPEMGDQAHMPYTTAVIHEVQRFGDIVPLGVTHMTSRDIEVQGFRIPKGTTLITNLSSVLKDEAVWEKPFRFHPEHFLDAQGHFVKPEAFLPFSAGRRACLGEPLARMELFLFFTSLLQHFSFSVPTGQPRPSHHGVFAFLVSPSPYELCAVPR
Procedure, shortened: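 Luminescent read-out of luciferin formed by 5 nM human CYP2D6 demethylating 30 uM Luciferin-ME EGE (Km level) over 60 min at room temperature after NADPH regeneration addition. Data normalized to full inhibition by 1.43 uM quinidine.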

[14] = measured here: cell count channel max response
[15] = measured here: lipid channel max response

Row | Compound | Potency [1] | activity change, negative = inhibition [2] | activity change, negative = inhibition [3] | activity, negative = inhibition [4] | Potency [5] | Potency [6] | Potency [7] | Potency [8] | activity change, negative = inhibition [9] | max response [9, 14] [%] | max response [9, 15] [%] | outcome [10] | Potency [11] | activation [12] | Potency [13]
1 | O=S(=O)(c1ccccc1)N1CCC2(CCN(c3ccc(-c4ccccc4)cc3)CC2)CC1 | > 11.4 µM (inactive) | 1.76% (inactive) | 11.9% (inactive) | -10.3% (inactive) | > 46 µM (inactive) | inactive | inactive | inactive | 5.32% (inactive) | 18.6 | 22.9 | inactive |  |  | 
2 | COc1ccc(C(=O)N2CCC[C@@]3(CCN(CC(C)C)C3)C2)cc1 | > 11.4 µM (inactive) | -12.8% (inactive) | -2.79% (inactive) | -10.6% (inactive) | > 46 µM (inactive) | inactive | inactive |  | 2.82% (inactive) | 8.22 | 13.2 | inactive | 7.94 µM (active) |  | 
3 | COc1ccc(NC(=O)N2CC3(CCNCC3)C2)cc1 | > 11.4 µM (inactive) | 7.88% (inactive) | 6.29% (inactive) | -3.83% (inactive) | > 46 µM (inactive) | inactive | inactive |  | 5.62% (inactive) | 12.7 | 23 | inactive |  |  | 
4 | COC(=O)N1CCC2(CCN(C(=O)Nc3cccc(C#N)c3)CC2)CC1 | > 11.4 µM (inactive) | -20.7% (inactive) | 4.12% (inactive) | 7.14% (inactive) | > 46 µM (inactive) | inactive | inactive |  | -0.883% (inactive) | 12.6 | 14 | inactive |  |  | 
5 | CC(C)NC(=O)N1CC2(CCN(C(=O)c3cccn3C)CC2)C1 | > 11.4 µM (inactive) | -10.8% (inactive) | -17.2% (inactive) | 4.27% (inactive) | > 46 µM (inactive) | inactive | inactive |  | 2.27% (inactive) | 10.2 | 15.6 | inactive |  |  | 
6 | CC(C)NC(=O)N1CC[C@@]2(CCCN(C(=O)c3cnccn3)C2)C1 | > 11.4 µM (inactive) | 7.64% (inactive) | 11.4% (inactive) | 4.04% (inactive) | > 46 µM (inactive) | inactive | inactive |  | 3.99% (inactive) | -1.16 | 5.89 | inactive |  |  | 
7 | O=C(c1cccc(F)c1)N1CCC[C@@]2(CCN(c3ccccn3)C2)C1 | > 11.4 µM (inactive) | -17% (inactive) | -7.81% (inactive) | -6.48% (inactive) | > 46 µM (inactive) | inactive | inactive |  | 6.88% (inactive) | 12.7 | 23.1 | inactive |  |  | 
8 | COCC(=O)N1CCC2(CCN(Cc3nccs3)CC2)CC1 | > 11.4 µM (inactive) | 0.0953% (inactive) | -2.93% (inactive) | 10% (inactive) | > 46 µM (inactive) | inactive | inactive |  | 2.2% (inactive) | 9.94 | 16.3 | inactive |  | 14.8% (inactive) | 
9 | O=C(c1csnn1)N1CCC2(CC1)CCN(c1cccc(-c3ccccc3)c1)CC2 | > 11.4 µM (inactive) | -21.7% (inactive) | 22.2% (inactive) | -14.3% (inactive) | > 46 µM (inactive) | inactive | inactive |  | -6.94% (inactive) | 9.03 | 3.45 | inactive |  |  | 
10 | N#Cc1cccc(NC(=O)N2CC3(CCN(C(=O)c4cccc(F)c4)CC3)C2)c1 | > 11.4 µM (inactive) | -1.48% (inactive) | 8.8% (inactive) | -8.78% (inactive) | > 46 µM (inactive) | inactive | inactive | 10 µM (active) | 4.13% (inactive) | 17 | 25.1 | inactive | inactive |  | 
11 | O=C(Nc1ccccc1)N1CC2(CCN(S(=O)(=O)c3ccccc3)CC2)C1 | > 11.4 µM (inactive) | -1.41% (inactive) | 16.1% (inactive) | -2.14% (inactive) | > 46 µM (inactive) | inactive | inactive |  | -5.83% (inactive) | 0.332 | -5.36 | inactive |  | -12.4% (inactive) | 
12 | Cn1cccc1C(=O)N1CCC2(CC1)CN(C(c1ccccc1)c1ccccc1)C2 | > 11.4 µM (inactive) | 14.4% (inactive) | -18.7% (inactive) | -4.09% (inactive) | > 46 µM (inactive) | inactive | inactive | 15.8 µM (active) | -5.27% (inactive) | -6.77 | -9.88 | inactive |  |  | 3.16 µM (active)
13 | COc1ccc(NC(=O)N2CCCC3(CCN(C(C)=O)CC3)C2)cc1 | > 11.4 µM (inactive) | -2.44% (inactive) | 11.5% (inactive) | -0.377% (inactive) | > 46 µM (inactive) | inactive | inactive |  | 5.88% (inactive) | 10.9 | 18.6 | inactive |  | -9.1% (inactive) | 
14 | Cn1cccc1C(=O)N1CCC[C@@]2(CCN(C(=O)Nc3cccc(C#N)c3)C2)C1 | > 11.4 µM (inactive) | -6.67% (inactive) | 10.5% (inactive) | -3.81% (inactive) | > 46 µM (inactive) | inactive | inactive | inactive | 5.85% (inactive) | 14.3 | 24.9 | inactive |  |  | 
